From PubChem
Pf Dd2 growth = P. falciparum Dd2 growth inhibitors, primary screen, SYBR Green fluorescence, single dose replicates; 72 h; stronger effect = lower value; activity change, % at 10 µM; 2.3% of 94,000 active; AID 1159554, 2015; in the data active means activity change below about -80%; inconclusive means no clear call, values can overlap the other calls
T cruzi growth-1 = T. cruzi intracellular proliferation inhibitors, primary screen, cell-based, beta-gal Tulahuen parasites, NIH3T3 host, luminescence; T. cruzi beta-gal in NIH3T3, GalScreen luminescence, 90 h; inhibition, % at 8.34 µM; 5.9% of 77,000 active; AID 624255, 2012;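 active means mean inhibition above about 93%, with at least 55% of replicates each passing it, limit read from the data, passing the limit was not always enough; inconclusive means only one of those two conditions holds; inactive means neither condition holds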
C diff growth = C. difficile growth inhibitors, primary screen, HTS; Clostridium difficile clinical isolate growth, OD600, 24 h; stronger effect = lower value; growth activity, negative = inhibition, % at 16 µg/mL (by protocol); 0.25% of 86,000 active;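 active means mean growth activity at or below -80% and every replicate also at or below -80%; inconclusive means mean at or below -80% but some replicate above -80%; inactive means mean growth activity above -80%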
T cruzi growth-2 = T. cruzi intracellular proliferation inhibitors, confirmation, cell-based, NIH3T3 host, beta-gal parasite, luminescence, cherry-pick | shares compounds with T cruzi growth-1 | T. cruzi beta-gal in NIH3T3, GalScreen luminescence, 90 h | inhibition, % at 8.35 µM | 72% of 5,600 active;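 active means mean replicate inhibition above about 95% and at least 55% of replicates individually reaching it, limit read from the data; inconclusive means only one of the two criteria is met; inactive means neither criterion is met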
T cruzi growth-3 = inhibitors of intracellular T. cruzi replication, confirmation, NIH3T3 host cells, beta-gal parasites, cherry-pick, set 2 | inhibition, % at 2.09 µM | 21% of 5,600 active | shares compounds with T cruzi growth-1 | T. cruzi beta-gal in NIH3T3, GalScreen luminescence, 90 h | AID 651740, 2012;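 active means mean inhibition above about 95%, with at least 55% of replicates also reaching it, limit read from the data; inconclusive means meets just one of the two conditions; inactive means meets neither condition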
3T3 cytotox = cytotoxicity in mouse NIH/3T3 fibroblasts, confirmation, cytotoxicity control for T. cruzi proliferation inhibitor project, cell-based, cherry-pick, single point; shares compounds with T cruzi growth-1; NIH/3T3 viability, CellTiter-Glo ATP luminescence, 90 h; cytotoxicity (signal decrease), % at 8.35 µM; 14% of 5,600 active; AID 651742, 2012;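 active means mean signal decrease across replicates above about 35% based on untreated-well scatter, with enough replicates individually passing, limit read from the data; inconclusive means no rule stated though some were filed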
3T3 cytotox 2 = NIH/3T3 fibroblast cytotoxicity, confirmation, cytotoxicity control, cell-based, cherry-pick, single point, set 2 | NIH/3T3 viability, CellTiter-Glo ATP luminescence, 90 h | shares compounds with T cruzi growth-1 | inhibition, % at 24.9 µM | 56% of 5,600 active | AID 651744, 2012;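 active means mean loss of cell viability signal at or above a set limit, and enough replicates individually reaching it; inconclusive means meets only the mean limit or only the replicate share; inactive means meets neither condition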
Large screens that a line does not name were inactive (follow-up assays come after a bar, where shown). Most compounds without a hit are left out; they make up all but 6.8% or so of the library.

O=C(C1CC1)N1CC[C@H]2[C@H](CO)Nc3ccc(-c4cccc(F)c4)cc3[C@H]21	T cruzi growth-1 116 | T cruzi growth-2 99 | T cruzi growth-3 inactive | 3T3 cytotox inactive | 3T3 cytotox 2 inactive
C[C@H]1CN([C@@H](C)CO)C(=O)Cc2cc(NC(=O)c3ccncc3)ccc2O[C@H]1CN(C)Cc1ccc(Oc2ccccc2)cc1	T cruzi growth-1 97 | T cruzi growth-2 98 | T cruzi growth-3 inactive | 3T3 cytotox inactive | 3T3 cytotox 2 104
Cc1nn(C)cc1NC(=O)C[C@H]1CC[C@H]2[C@@H](COc3ccc(NC(=O)C(C)C)cc3C(=O)N2C)O1	none
COCC#Cc1ccc(CC[C@H]2O[C@H]3CC[C@H](CO)O[C@H]3C[C@H]2n2cc(C(C)(C)O)nn2)cc1	none (no result: T cruzi growth-1)
C[C@@H]1CN([C@@H](C)CO)C(=O)Cc2cc(NS(=O)(=O)c3ccc(F)cc3)ccc2O[C@@H]1CN(C)Cc1ccc(-c2ccccc2)cc1	none (no result: C diff growth)
O=C(Nc1ccccc1F)N1CCCCN2[C@H](CO)[C@H](c3ccc(-c4cccnc4)cc3)[C@H]2C1	none
COCC(=O)N1CCCCN2[C@H](C1)[C@@H](c1ccc(-c3cccc(C)c3)cc1)[C@@H]2CO	none
C[C@@H]1CN([C@H](C)CO)C(=O)c2cc(C#Cc3ccccc3F)cnc2O[C@H]1CN(C)S(=O)(=O)c1ccccc1	T cruzi growth-1 125.8 | T cruzi growth-2 108.5 | T cruzi growth-3 inactive | 3T3 cytotox inconclusive | 3T3 cytotox 2 34.5
C[C@@H]1CCCCO[C@@H](CN(C)C(=O)NC2CCCCC2)[C@H](C)CN([C@H](C)CO)C(=O)c2cc(NC(=O)Nc3ccc4c(c3)OCO4)ccc2O1	T cruzi growth-1 105 | T cruzi growth-2 105 | T cruzi growth-3 inactive | 3T3 cytotox inactive | 3T3 cytotox 2 inactive
C[C@H]1CN([C@@H](C)CO)S(=O)(=O)c2ccc(C#CC3CCCC3)cc2O[C@H]1CN(C)S(C)(=O)=O	none (no result: C diff growth)
COc1ccc(NC(=O)N(C)C[C@H]2Oc3cc(-c4ccncc4)ccc3S(=O)(=O)N([C@H](C)CO)C[C@@H]2C)cc1	none
C[C@@H]1CN([C@H](C)CO)C(=O)c2cc(NC(=O)Nc3ccc(F)cc3)ccc2O[C@@H](C)CCCCO[C@@H]1CN(C)C(=O)NC1CCCCC1	none
CN1C(=O)c2cc(NS(=O)(=O)c3ccc(Cl)cc3)ccc2OC[C@@H]2O[C@H](CC(=O)N3CCc4ccccc4C3)CC[C@@H]21	T cruzi growth-1 107 | T cruzi growth-2 108 | T cruzi growth-3 inactive | 3T3 cytotox inactive | 3T3 cytotox 2 inactive
C[C@@H]1CN([C@H](C)CO)C(=O)Cc2cc(NS(=O)(=O)c3ccc(F)cc3)ccc2O[C@H]1CN(C)C(=O)Nc1cccc2ccccc12	none
COc1ccc(S(=O)(=O)Nc2ccc3c(c2)C(=O)N([C@@H](C)CO)C[C@H](C)[C@@H](CN(C)Cc2ccncc2)OCCCC[C@@H](C)O3)cc1	none
C[C@H](CO)N1C[C@H](C)[C@@H](CN(C)Cc2ccc(C(F)(F)F)cc2)OCCCC[C@H](C)Oc2ccc(NC(=O)Nc3cccc4ccccc34)cc2C1=O	T cruzi growth-1 inconclusive | T cruzi growth-2 98.8 | T cruzi growth-3 107.1 | 3T3 cytotox inactive | 3T3 cytotox 2 inactive
COCC(=O)N1CCCCN2[C@H](CO)[C@@H](c3ccc(C#Cc4ccc(OC)cc4)cc3)[C@@H]2C1	T cruzi growth-1 107.6 | T cruzi growth-2 inconclusive | T cruzi growth-3 inactive | 3T3 cytotox inactive | 3T3 cytotox 2 86.1
C[C@H]1CN([C@@H](C)CO)C(=O)c2cc(-c3cccc(F)c3)cnc2O[C@@H]1CN(C)Cc1cccc(F)c1	none
C[C@@H]1CN([C@@H](C)CO)S(=O)(=O)c2ccc(-c3cccc(C#N)c3)cc2O[C@@H]1CN(C)C(=O)c1ccccc1	T cruzi growth-1 109.3 | T cruzi growth-2 104.2 | T cruzi growth-3 inactive | 3T3 cytotox 54.2 | 3T3 cytotox 2 72.3
CCCNC(=O)NC[C@@H]1[C@@H](c2ccc(C3=CCCC3)cc2)[C@H](CO)N1C(C)=O	none
COc1ccc(NC(=O)N(C)C[C@H]2Oc3ccc(NC(=O)Nc4ccc(C(F)(F)F)cc4)cc3C(=O)N([C@@H](C)CO)C[C@H]2C)cc1	none
COc1ccc(NC(=O)Nc2ccc3c(c2)C(=O)N([C@H](C)CO)C[C@H](C)[C@H](CN(C)Cc2ccc4c(c2)OCO4)OCCCC[C@H](C)O3)cc1	T cruzi growth-1 inconclusive | T cruzi growth-2 98 | T cruzi growth-3 99 | 3T3 cytotox inactive | 3T3 cytotox 2 103
COc1cccc(-c2cnc3c(c2)C(=O)N([C@H](C)CO)C[C@H](C)[C@H](CN(C)Cc2ccccc2)O3)c1	none
Cc1ccccc1S(=O)(=O)N1CCCCN2[C@H](C1)[C@@H](c1ccc(-c3cccnc3)cc1)[C@@H]2CO	none
COc1ccc(S(=O)(=O)N2CCCCN3[C@@H](CO)[C@@H](c4ccc(C5=CCCCC5)cc4)[C@@H]3C2)cc1	none
CN(C)CC(=O)N1CCCCN2[C@H](CO)[C@@H](c3ccc(-c4cccnc4)cc3)[C@H]2C1	none
O=C(C1CC1)N1CC(=O)N2[C@H](C1)[C@@H](c1ccc(-c3ccccc3F)cc1)[C@@H]2CO	none (no result: T cruzi growth-1)
COc1cccc(-c2ccc([C@H]3[C@@H](CO)N4CCCCN(Cc5cncnc5)C[C@H]34)cc2)c1	T cruzi growth-1 99 | T cruzi growth-2 108 | T cruzi growth-3 inactive | 3T3 cytotox inactive | 3T3 cytotox 2 45
N#C[C@H]1[C@@H](c2ccc(C#Cc3cccc(F)c3)cc2)[C@@H](CO)N1C(=O)C1CCC1	none (no result: T cruzi growth-1)
CN(C)c1ccc2c(c1)[C@H]1C[C@@H](CC(=O)N3CCc4ccccc4C3)O[C@@H](CO)[C@H]1O2	none
CCNC(=O)C[C@@H]1C=C[C@H](NS(=O)(=O)c2ccc(F)cc2)[C@H](CO)O1	none (no result: C diff growth)
